# Source: PubChem
# MRP-1 activ: MRP-1 activation; AID 799; 140,000 tested, 0.61% active; H69AR cells + doxorubicin, viability rescue, CellTiter-Glo; viability increase, % at 10 µM;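 active = viability gain under doxorubicin at or above a set limit, the compound median plus 3 SD, cut at about 4.7% in these data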;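 also: MRP-1 overexpressing cells given doxorubicin 25 µM after compound pretreatment; 18-22 h compound pretreatment then 72 h with doxorubicin before readout; 0% = doxorubicin-only wells and 100% = vehicle-treated cells without doxorubicin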
# MRP resist rev: reverses drug resistance mediated by MRP; 85,000 tested, 0.04% active; H69AR cells + 2 uM doxorubicin, CellTiter-Glo, 72 h; differential viability (reversal), % at 10 µM;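 active = viability drop by adding the cancer drug above about 55%, with treated viability meeting a 40% cutoff, limit read from the data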;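 also: viability without doxorubicin minus viability with 2 µM doxorubicin for each compound; larger differential means the compound sensitizes cells more to doxorubicin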
# hDAT+cocaine: modulates human dopamine transporter uptake under cocaine; LLC-PK1 hDAT cells, [14C]-dopamine uptake with cocaine IC80; actives deviate in either direction; 110,000 tested, 1.3% active; B-score at 10 µM; Q01959;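 active = Z score or B-score, a plate-position-corrected score, falls beyond the plate's 99.7% confidence bounds, in either direction; inactive = both scores lie inside the 99.7% bounds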;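 also: scored against the spread of the other compound wells on the same plate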
# Target sequence (Q01959 whole entry, looked up): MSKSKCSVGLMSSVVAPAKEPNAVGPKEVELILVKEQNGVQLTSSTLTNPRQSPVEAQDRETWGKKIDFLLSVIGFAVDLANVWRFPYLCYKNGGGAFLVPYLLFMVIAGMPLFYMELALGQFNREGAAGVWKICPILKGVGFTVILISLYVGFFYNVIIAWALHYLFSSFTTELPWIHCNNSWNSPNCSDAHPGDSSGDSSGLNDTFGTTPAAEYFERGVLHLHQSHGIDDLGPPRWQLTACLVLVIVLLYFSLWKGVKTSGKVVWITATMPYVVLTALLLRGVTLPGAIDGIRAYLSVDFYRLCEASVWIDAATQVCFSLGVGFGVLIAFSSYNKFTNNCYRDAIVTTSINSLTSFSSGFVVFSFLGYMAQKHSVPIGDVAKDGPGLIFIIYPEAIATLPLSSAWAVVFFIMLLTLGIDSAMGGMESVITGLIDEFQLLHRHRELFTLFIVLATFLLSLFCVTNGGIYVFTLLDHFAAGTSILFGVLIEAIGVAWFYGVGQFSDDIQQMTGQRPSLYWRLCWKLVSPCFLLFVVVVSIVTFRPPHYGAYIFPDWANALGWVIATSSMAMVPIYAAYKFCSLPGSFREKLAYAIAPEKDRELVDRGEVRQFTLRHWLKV
# The depositor's hits bear a star; x = not tested or not shown. Hits are enriched below; roughly 1.5% of the tested compounds scored in any of these assays.
SMILES,MRP-1 activ,MRP resist rev,hDAT+cocaine
O=C(CSc1ncn[nH]1)Nc1nnc(-c2ccccc2)s1,7.2*,0,-0.23
O=S(=O)(Nc1ncnc2sc3c(c12)CCC3)c1ccc(Cl)s1,-2,-8,-2.4*
COC(=O)CC1SC(=O)NC1=Nc1ccc(O)cc1 (centres undefined),-2,-3,0.049
CN(C)/C=N/c1c(C#N)cnn1-c1ccccc1,-1,16,0.034
CCc1nnc(NC(=O)c2ccc(-c3cc(C(F)(F)F)ccc3Cl)o2)s1,-2,x,-1.2
Cc1ccc(NC(=O)CN2C(=O)NC3(CCc4ccccc43)C2=O)cc1Cl (centres undefined),-1,x,-1.2
CCOCC(=O)Nc1nnc(COc2ccc(Cl)cc2)s1,4,x,1.8
CCCCC(=O)N(Cc1ccc(-c2ccccc2-c2nn[nH]n2)cc1)[C@H](C(=O)O)C(C)C,x,x,-1.1
O=C(c1cccs1)N1CCN(Cc2ccccc2[N+](=O)[O-])CC1,-1,x,x
O=C(O)/C=C/C(=O)NC1CCS(=O)(=O)C1 (centres undefined),-1,x,x
C/C=C(/C)C(=O)Nc1cccc(C2=NOC3(C2)C[C@@H](C(N)=O)N(C(=O)CCCCC)C3)c1 (some centres undefined),x,x,-0.22
O=c1c(S(=O)(=O)c2ccc(Cl)cc2)cn(Cc2ccccc2F)c2ccc(F)cc12,4,x,x
CC(=O)C[C@H]1c2cc(F)ccc2S(=O)(=O)N1c1ccc(N(C)C)cc1,x,x,0.97
CC(=O)c1cc(C(=O)c2ccccc2)sc1Nc1ccccc1,-3,x,x
O=C(Cn1c(=O)oc2cc(S(=O)(=O)N3CCCCCC3)ccc21)NC1CCCCC1,-3,11,-0.57
CCOC(=O)C1CCC(CNCc2ccc(Cl)cc2)CC1 (centres undefined),-3,x,x
Cn1c(N)cc(=O)n(Cc2ccccc2)c1=O,1,x,-1.1
COCCCNc1oc(COc2ccc(Cl)cc2Cl)nc1C#N,-4,-17,2.2*
CCOC(=O)N1CCN(C(=O)CN(c2ccc(OC)c(OC)c2)S(C)(=O)=O)CC1,0,19,-0.17
COc1ccccc1/C=C1/SC(=O)N(CCC(=O)Nc2ccc(S(=O)(=O)Nc3nccs3)cc2)C1=O,-1,x,x
O=C(c1ccco1)N1CCN(S(=O)(=O)c2cccc(C(F)(F)F)c2)CC1,-3,x,-1.8*
O=C(N/N=C/c1cccc(OC(=O)c2ccco2)c1)c1ccc(F)cc1,3,x,x
CCCc1[nH]nc2c1C(c1ccc(OC)c(Cn3nnc4ccccc43)c1)C(C#N)=C(N)O2 (centres undefined),-4,1,3.6*
Cc1ccc(NC(=O)Cn2c(-c3ccc(F)cc3)cnc2SCC(=O)Nc2c(C)cccc2C)cc1,-4,x,x
Cc1cccc(NC(=O)CCC(=O)N/N=C/c2cc([N+](=O)[O-])ccc2O)c1,4.9*,x,x
SMILES,MRP-1 activ,MRP resist rev,hDAT+cocaine
O=C(c1ccc(Br)o1)N1CCN(c2ccccc2F)CC1,1,14,-1.6
COc1ccc(OCc2n[nH]c(=S)o2)cc1,-1,0,1.4
Cc1ccccc1N1CCN(c2ccc(NC(=O)C3CCCCC3C(=O)O)cc2)CC1 (centres undefined),-3,x,x
COc1ccc(NC(=O)CSc2nnc(-c3ccoc3C)n2CCc2ccccc2)cc1,0,-7,4.2*
CCCCCCCC1CC(CSc2ncn[nH]2)OC1=O (centres undefined),10*,9,2
C=CCn1c(=O)c2ccccc2n2c(SCc3nc4ccccc4s3)nnc12,-2,-19,3.6*
COc1ccccc1N1CCN(C(=O)CSc2nnc3c4ccccc4n(CC(=O)O)c3n2)CC1,2,x,x
COc1ccc(C2c3c(-c4cc(Cl)c(C)cc4O)n[nH]c3C(=O)N2Cc2cccnc2)cc1OC (centres undefined),-2,9,3*
CC1CC/C(=N/Nc2ccccc2)C(=O)N1 (centres undefined),-2,x,x
Cc1ccc(C(C)(C)C)cc1S(=O)(=O)Nc1cccc(S(=O)(=O)NC2=NCCC2)c1,-2,x,x
CCOc1ccc(Nc2ncnc3c2cnn3Cc2ccccc2)cc1,1,22,1.1
Cc1ccc(/C=C(\NC(=O)c2ccccc2)C(=O)NCCc2ccccn2)o1,-2,x,x
Cc1ccc2c(C)nc(/N=C(\N)NC(=O)N3c4ccccc4Sc4ccccc43)nc2c1,11*,x,x
Nn1c(Nc2ccccc2)nc2sc3c(c2c1=O)CCC3,-1,-27,3.7*
CCOc1ccc(C(=O)N/N=C/c2cc(Cl)ccc2[N+](=O)[O-])cc1,-3,x,x
CCCCn1c(SCC2CCCO2)nc2cc(S(N)(=O)=O)ccc21 (centres undefined),-2,-19,0.077
COc1ccc(N2CCN(c3oc(COc4ccc(Cl)cc4Cl)nc3C#N)CC2)cc1,2,21,0.82
CC(=O)c1ccc(NS(=O)(=O)Cc2ccc(Cl)cc2)cc1,0,7,3.2*
CCCOc1ccc2oc(=O)c3c(c2c1)CCCN3C(=O)CN1CCN(C(=O)c2ccco2)CC1,-4,-20,x
CCOC(=O)C1CCN(C(=O)CCCN2C(=O)c3ccccc3C2=O)CC1,1,13,0.63
CCC(C)n1c(SCC(=O)/C(C#N)=C(\C)N)nc2ccccc2c1=O (centres undefined),-2,x,x
Cc1ccc(N2C(=O)CC(Sc3ncn[nH]3)C2=O)cc1C (centres undefined),-3,-9,-3.1*
Cc1ccc(C(=O)NCCN2C3=NC[C@H](C(C)C)N3C[C@H]2Cc2ccc(O)cc2)cc1Br,x,x,-0.5
COc1cc2c(cc1OC)C1=C(C#N)CN(C3CCCCC3)CN1CC2,-2,6,1
c1coc(C2Nc3cccc4cccc(c34)N2)c1,6.0*,-18,-0.033
SMILES,MRP-1 activ,MRP resist rev,hDAT+cocaine
Cc1ccc(CSCC(=O)N/N=C/c2sccc2C)cc1,0,x,3.2*
COC(=O)CCCC1=CC2=CC(=O)C(C)(OC(=O)c3ccc(Cl)nc3)C(=O)C2=CO1 (centres undefined),x,x,-1.2
COc1cccc(/C=N/NC(=O)Cn2nc(C)c([N+](=O)[O-])c2C)c1O,6.6*,x,x
Cc1ccc(F)cc1NC(=O)c1ccc(NS(=O)(=O)c2ccc(Br)s2)cc1,-1,x,x
COCCn1c(SCC(=O)N2CC(=O)Nc3ccccc32)nnc1-c1ccoc1C,-2,-14,0.58
COC(=O)c1ccccc1NC1=C/C(=N\S(=O)(=O)c2cccs2)c2ccccc2C1=O,-5,-18,-3*
CC1(C)CC2c3cccc(C(=O)O)c3C(=O)N2c2c1ccc1ccccc21 (centres undefined),-4,x,x
CCc1c(O)c(/C(C)=N\O)c(=O)n(-c2ccccc2)c1-c1ccccc1,-2,x,x
CCOc1ccc(-c2nn[nH]n2)cc1,0,-7,-0.91
O=C(/C=C/c1ccc(Cl)c([N+](=O)[O-])c1)Nc1ccc(N2CCCC2)cc1,-2,x,x
COc1ccc(N2C(=O)CSC2c2ccncc2)cc1 (centres undefined),-3,1,-7.4*
CCC(NC(=O)Nc1nnc(C(F)(F)F)s1)(C(F)(F)F)C(F)(F)F,-3,-5,-3.3*
OCC[C@H]1C[C@@H](O)[C@H](O)[C@]2(CCCO2)O1,x,x,-0.62
CNc1oc(-c2ccccc2)nc1C#N,-1,23,-7.8*
O=C(Nc1cccnc1)C1CC(c2ccc(Cl)c(Cl)c2)=NO1 (centres undefined),6.0*,13,0.2
